# Assay results: PubChem BioAssay
# “And” between values parts separate entries of the source, which are not always exact repeats. Equal values may be shown once. Inconclusive results are not listed. The source made the active and inactive calls. Rule as the data show it, unless noted: active = parasite load remaining mostly below about 12% (no sharp cut-off); inactive = mostly above about 10%.
# Experiments:
# [1] = P. berghei load reduction in hepatocytes – cell-based, HepG2, luciferase luminescence, HepG2 viability, primary screen (AID 624349);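 also: 100% = mean of DMSO negative control wells on the same plate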; conditions: P. berghei liver stage in HepG2, luciferase luminescence, concentration not given here; parasite load remaining: stronger effect = lower value; viability: measured here: HepG2 viability without parasites
# [2] = test system: Neuropilin-2 / VEGF-C interaction (human); test: small molecules blocking Neuropilin-2/VEGF-C interaction – biochemical, microplate binding format, z-score (AID 743281; call rule not given here); conditions: microplate NRP2/VEGF-C binding assay; stronger effect = lower value
# [3] = test system: Aerobactin synthetase IucA (Klebsiella pneumoniae); test: inhibition of K. pneumoniae IucA enzyme – biochemical, Tocris library, absorbance (AID 1345561; call rule not given here;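 also: 100% = enzyme without compound and 0% = no enzyme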); conditions: purified IucA enzyme assay, absorbance (OD) read-out; stronger effect = lower value;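 tested at 8 µM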
# [4] = viability loss in pontine glioma line – cell-based, SU-DIPG-XIII, MIPE5.0, CellTiter-Glo, qHTS, dose response (AID 1347064; cut-off not given, nearly all actives have AC50 up to about 23 µM;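 as to AC50: cells exposed to compound for 48 hours before the viability read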); conditions: CellTiter-Glo ATP luminescence
# [5] = target: ATP-dependent translocase ABCB1 (Homo sapiens) (UniProt P08183); test: P-glycoprotein substrate transport blockade – cell-based (AID 377; in the data active = fluorescence slope change above about 50%); conditions: MDR1-expressing cells, fluorescent substrate accumulation slope; stronger effect = higher value; concentration not given here
# [6] = compounds altering circadian rhythm period length – cell-based, LOPAC library, luminescence reporter (AID 2774; call rule not given here;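 also: values are relative to mean of DMSO wells on each plate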); conditions: circadian reporter cells, at 7 µM, actives lie on both sides
# [7] = growth inhibition, single agents and combos, CRL2098, cell-based, BGB or cisplatin IC20 combos, synergistic combos for chromothripsis tumors (AID 1671454; in the data active = inhibition above about 80%;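 also: cells exposed for 96 h before readout; 0% = vehicle DMSO and 100% = killing by high DMSO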); conditions: CRL2098 osteosarcoma cells, drug combinations, stronger effect = higher value
# [8] = growth inhibition, single agents and combos, HD-MB03, cell-based, BGB or cisplatin IC20 combos, synergistic combos for chromothripsis tumors (AID 1671455; in the data active = inhibition above about 83%;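 also: 0% = vehicle DMSO and 100% = high DMSO as cytotoxic control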); conditions: HD-MB03 medulloblastoma cells, stronger effect = higher value
# [9] = growth inhibition, single agents and combos, UWB1.289, cell-based, BGB or cisplatin combos, synergistic combos for chromothripsis tumors (AID 1671456; in the data active = inhibition above about 80%;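 also: cells exposed to compound for four days; 0% = vehicle DMSO and 100% = killing by high DMSO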); conditions: UWB1.289 ovarian carcinoma cells, stronger effect = higher value
# [10] = growth inhibition, single agents and combos, LFS_MB_2R, cell-based, cisplatin combos, synergistic combos for chromothripsis tumors (AID 1671457; in the data active = inhibition above about 80%;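 also: cells exposed to compound for four days before readout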); conditions: LFS_MB_2R medulloblastoma cells, stronger effect = higher value
# [11] = UWB1.289_BRCA1 ovarian cancer growth, cell-based, BGB or cisplatin combinations (AID 1671459; in the data active = inhibition above about 80%); conditions: UWB1.289 BRCA1 ovarian carcinoma, drug combinations, stronger effect = higher value
# [12] = drug combination toxicity in non-malignant astrocytes – cell-based, BGB or cisplatin IC20 combos, cytotoxicity control for chromothriptic childhood tumor combination screen (AID 1671460; in the data active = inhibition above about 80%;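 also: cells exposed to compounds for 96 hours before viability readout; 0% = vehicle and 100% = killing control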); conditions: Human astrocytes, viability inhibition, drug combinations, at 0.5 µM, stronger effect = higher value
# [13] = antimalarial activity against Dd2 strain (AID 2302;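 active = growth inhibition above 50% at the single 2 µM test dose, taken to imply half-maximal potency below 2 µM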;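 also: 0% = DMSO untreated growth and 100% = chloroquine plus artemisinin killed control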); conditions: P. falciparum Dd2 in RBCs, LDH growth readout, 72 h; at 2 µM; stronger effect = higher value
# [14] = target: L-lactate dehydrogenase (Plasmodium falciparum (isolate CDC / Honduras)) (UniProt Q27743); test: PfLDH activity inhibition – cell lysate, 3D7 strain, counter-screen for P. falciparum growth inhibition project (AID 2304; call rule not given here;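 also: 0% = vehicle and 100% = reference inhibitor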); conditions: P. falciparum 3D7 crude extract, LDH APAD/NBT absorbance; at 2 µM; stronger effect = higher value
# [15] = inhibition of 3D7 malaria parasite growth – strain 3D7 (AID 2306; call rule not given here;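 also: 0% = DMSO wells and 100% = chloroquine plus artemisinin control wells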); conditions: P. falciparum 3D7 erythrocytic growth, LDH absorbance, 72 h; at 2 µM; stronger effect = higher value
# [16] = compounds altering HSF1 focus formation in cells – imaging, Selleck Cancer Library (AID 1347162; in the data active = plate-normalised HSF1 focus index below about 0.46); conditions: human cells, HSF1 nuclear foci imaging, at 10 µM; SSMD: measured here: HSF1 foci SSMD mean; cell count: measured here: cell number; plate-normalised HSF1 focus index: stronger effect = lower value
# [17] = measured here: combination with BGB at IC20, at 0.5 µM
# [18] = measured here: combination with cisplatin at IC20, at 0.5 µM
# [19] = measured here: combo with BGB at IC20, at 0.5 µM
# [20] = measured here: combo with cisplatin at IC20, at 0.5 µM
# [21] = measured here: inhibition with BGB combination, at 0.05 µM
# [22] = measured here: inhibition with cisplatin combination, at 0.05 µM
# [23] = measured here: combination with cisplatin, at 0.5 µM
# [24] = measured here: combination with cisplatin, at 5 µM
# [25] = BGB combination, concentration series, at 5 µM
# [26] = cisplatin combination, concentration series, at 5 µM
# [27] = measured here: combo with BGB IC20
# [28] = measured here: combo with cisplatin IC20
# ATP-dependent translocase ABCB1 (Homo sapiens), sequence (P08183 whole entry, looked up): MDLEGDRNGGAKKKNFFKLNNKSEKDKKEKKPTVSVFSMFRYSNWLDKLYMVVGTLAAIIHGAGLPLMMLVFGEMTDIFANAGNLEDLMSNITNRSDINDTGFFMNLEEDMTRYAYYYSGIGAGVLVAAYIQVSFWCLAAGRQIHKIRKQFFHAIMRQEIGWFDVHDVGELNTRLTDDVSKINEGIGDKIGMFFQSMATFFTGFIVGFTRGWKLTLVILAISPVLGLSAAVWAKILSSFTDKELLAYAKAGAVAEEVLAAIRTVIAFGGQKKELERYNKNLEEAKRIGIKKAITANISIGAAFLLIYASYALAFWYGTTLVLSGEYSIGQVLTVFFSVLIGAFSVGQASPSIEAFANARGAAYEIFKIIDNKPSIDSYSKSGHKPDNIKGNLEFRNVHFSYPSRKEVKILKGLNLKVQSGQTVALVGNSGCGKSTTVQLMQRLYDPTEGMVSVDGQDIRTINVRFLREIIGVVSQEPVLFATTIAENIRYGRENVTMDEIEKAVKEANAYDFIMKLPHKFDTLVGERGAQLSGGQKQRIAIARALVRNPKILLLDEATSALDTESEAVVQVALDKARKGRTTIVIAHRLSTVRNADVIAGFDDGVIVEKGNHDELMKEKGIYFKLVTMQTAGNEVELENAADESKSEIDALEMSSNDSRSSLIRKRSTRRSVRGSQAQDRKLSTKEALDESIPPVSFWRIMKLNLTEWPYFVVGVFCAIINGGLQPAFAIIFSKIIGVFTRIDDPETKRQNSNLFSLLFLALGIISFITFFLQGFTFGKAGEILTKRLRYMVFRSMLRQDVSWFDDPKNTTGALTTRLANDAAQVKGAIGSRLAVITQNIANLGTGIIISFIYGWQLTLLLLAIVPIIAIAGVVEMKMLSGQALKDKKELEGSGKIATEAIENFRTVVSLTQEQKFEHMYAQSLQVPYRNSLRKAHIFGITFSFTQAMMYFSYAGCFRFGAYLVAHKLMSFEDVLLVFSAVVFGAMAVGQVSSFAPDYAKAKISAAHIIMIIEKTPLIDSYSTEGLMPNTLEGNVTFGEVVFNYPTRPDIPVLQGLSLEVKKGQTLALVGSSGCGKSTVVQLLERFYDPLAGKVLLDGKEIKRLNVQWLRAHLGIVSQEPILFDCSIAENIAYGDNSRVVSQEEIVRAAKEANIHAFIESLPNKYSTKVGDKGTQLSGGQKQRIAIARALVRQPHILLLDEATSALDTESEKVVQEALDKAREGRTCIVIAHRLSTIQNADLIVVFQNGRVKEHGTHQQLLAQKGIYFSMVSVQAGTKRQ
# L-lactate dehydrogenase (Plasmodium falciparum (isolate CDC / Honduras)), sequence (Q27743 whole entry, looked up): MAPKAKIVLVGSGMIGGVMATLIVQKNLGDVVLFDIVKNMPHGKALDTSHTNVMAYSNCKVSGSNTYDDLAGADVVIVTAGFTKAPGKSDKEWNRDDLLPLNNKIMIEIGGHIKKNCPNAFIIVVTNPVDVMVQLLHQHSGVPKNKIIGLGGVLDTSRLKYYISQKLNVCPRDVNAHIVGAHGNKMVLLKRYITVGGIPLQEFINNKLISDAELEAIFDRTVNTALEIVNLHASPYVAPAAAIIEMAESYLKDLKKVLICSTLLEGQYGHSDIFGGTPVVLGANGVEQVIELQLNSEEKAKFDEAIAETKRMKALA
smiles,measurement,setting,value
CC1(C)O[C@@H]2[C@@H](CO[C@@]3(COS(N)(=O)=O)OC(C)(C)O[C@@H]23)O1,parasite load remaining,[1],169% (inactive) and 59.3% (inactive) and 91.8% (inactive)
same,viability,[1],90.1% and 108% and 69.4%
same,z-score,[2],-1.38 (inactive)
same,remaining activity,[3],121% (inactive)
CC(=O)CC(c1ccccc1)c1c(O)c2ccccc2oc1=O (centres undefined),parasite load remaining,[1],43.1% (inactive) and 79.3% (inactive) and 42.7% (inactive)
same,viability,[1],95.3% and 65.5% and 98.1%
CN[C@H]1CC[C@@H](c2ccc(Cl)c(Cl)c2)c2ccccc21,z-score,[2],-0.0357 (inactive)
same,AC50,[4],26.3 µM (active)
CCCNCC(O)COc1ccccc1C(=O)CCc1ccccc1 (centres undefined),fluorescence slope change,[5],74.2% (active)
same,period change,[6],-0.03 h (inactive)
same,outcome,[4],inactive
Clc1ccc2c(c1)C(N1CCNCC1)=Nc1ccccc1O2,fluorescence slope change,[5],156% (active)
same,period change,[6],0.105 h (inactive)
CCCCCCNC(=O)n1cc(F)c(=O)[nH]c1=O,parasite load remaining,[1],405% (inactive) and 109% (inactive)
same,viability,[1],90% and 80.4%
same,z-score,[2],0.686 (inactive)
same,inhibition,[7]; at 0.5 µM,-23.4% (inactive) and -30.5% (inactive)
same,inhibition,[7]; [17],-16.8% and -6.28%
same,inhibition,[7]; [18],-120% and -21%
same,inhibition,[8]; at 0.5 µM,-1.02% (inactive) and -7.18% (inactive)
same,inhibition,[8]; [19],-21.9% and -3.96%
same,inhibition,[8]; [20],21% and -14.9%
same,inhibition,[9]; at 0.5 µM,5.77% (inactive) and 18.7% (inactive)
same,inhibition,[9]; [21],-24.4% and -30.3%
same,inhibition,[9]; [22],-28.4% and -20.9%
same,inhibition,[10]; at 0.5 µM,-18.7% (inactive) and -16.7% (inactive)
same,inhibition,[10]; [23],-15.8% and -16.6%
same,inhibition,[10]; [24],-25.7% and -25.2%
same,inhibition,[11]; [25],34.1% and 35.2%
same,inhibition,[11]; at 0.5 µM,11% (inactive) and 22.4% (inactive)
same,inhibition,[11]; [26],14.4% and 26.3%
same,inhibition,[12],7.08% (inactive) and 16.2% (inactive)
same,inhibition,[12]; [27],-8.62% and 3.35%
same,inhibition,[12]; [28],18.1% and 20.7%
CCc1cccc2c3c([nH]c12)C(CC)(CC(=O)O)OCC3 (centres undefined),fluorescence slope change,[5],73.7% (active)
same,period change,[6],-0.07 h (inactive)
CCc1nc(N)nc(N)c1-c1ccc(Cl)cc1,growth inhibition,[13],0% (inactive) and -1% (inactive)
same,inhibition,[14],-5% (inactive) and 5% (inactive)
same,growth inhibition,[15],94% (active) and 93% (active)
Cc1ccccc1C(OCCN(C)C)c1ccccc1 (centres undefined),fluorescence slope change,[5],22.7% (inactive)
same,period change,[6],0.21 h (inactive)
Cc1ccc(-c2cc(C(F)(F)F)nn2-c2ccc(S(N)(=O)=O)cc2)cc1,AC50,[4],18.6 µM (active)
same,SSMD,[16],-12.9
same,cell count,[16],5490
same,plate-normalised HSF1 focus index,[16],0.546 (inactive)
COc1ccccc1OCC(O)COC(N)=O (centres undefined),fluorescence slope change,[5],15.6% (inactive)
CN(C)CCc1c[nH]c2ccc(C[C@H]3COC(=O)N3)cc12,parasite load remaining,[1],65.6% (inactive) and 76.6% (inactive) and 61% (inactive)
same,viability,[1],90.7% and 99.3% and 74.3%
same,z-score,[2],-0.511 (inactive)
CN1CCCC(n2nc(Cc3ccc(Cl)cc3)c3ccccc3c2=O)CC1 (centres undefined),parasite load remaining,[1],30% (inactive) and 46.4% (inactive) and 19.4% (inactive)
same,viability,[1],75.4% and 180% and 64.4%
same,z-score,[2],0.519 (inactive)
NC(=O)N1c2ccccc2CC(=O)c2ccccc21,z-score,[2],0.598 (inactive)
c1ccc2[nH]c(-c3cscn3)nc2c1,fluorescence slope change,[5],17.8% (inactive)
Cn1cnc([N+](=O)[O-])c1Sc1ncnc2nc[nH]c12,fluorescence slope change,[5],53.6% (active)
same,period change,[6],0.485 h (inactive)
same,inhibition,[7]; at 0.5 µM,-39.2% (inactive) and -50.5% (inactive)
same,inhibition,[7]; [17],-37.7% and -16.5%
same,inhibition,[7]; [18],-43.1% and -68.9%
same,inhibition,[8]; at 0.5 µM,-1.96% (inactive) and 2.76% (inactive)
same,inhibition,[8]; [19],-3.82% and 4.08%
same,inhibition,[8]; [20],-5.61% and 15.3%
same,inhibition,[9]; at 0.5 µM,39.3% (inactive) and 42.9% (inactive)
same,inhibition,[9]; [21],-15.3% and -18.7%
same,inhibition,[9]; [22],-7.01% and -1.15%
same,inhibition,[10]; at 0.5 µM,-16.6% (inactive) and -22.7% (inactive)
same,inhibition,[10]; [23],-17.1% and -11.6%
same,inhibition,[10]; [24],-20.9% and -25.4%
same,inhibition,[11]; [25],90.9% and 88.9%
same,inhibition,[11]; at 0.5 µM,37.4% (inactive) and 50.2% (inactive)
same,inhibition,[11]; [26],96.5% and 101%
same,inhibition,[12],-1.25% (inactive) and 13.6% (inactive)
same,inhibition,[12]; [27],5.14% and 24.1%
same,inhibition,[12]; [28],-7.22% and 6.12%
O=C1C(CCS(=O)c2ccccc2)C(=O)N(c2ccccc2)N1c1ccccc1 (centres undefined),fluorescence slope change,[5],61.4% (active)
OC(CCN1CCCC1)(c1ccccc1)C1CCCCC1 (centres undefined),fluorescence slope change,[5],70.5% (active)
NC(=O)c1cnccn1,fluorescence slope change,[5],13.7% (inactive)
same,period change,[6],0 h (inactive)
same,outcome,[4],inactive
N[C@@H](C(=O)N[C@@H]1C(=O)N2C(C(=O)O)=C(Cl)CS[C@H]12)c1ccccc1,z-score,[2],-0.232 (inactive)
COc1ccc(OC)c(C(O)CNC(=O)CN)c1 (centres undefined),fluorescence slope change,[5],79.4% (active)
Nc1ncn([C@@H]2O[C@H](CO)[C@@H](O)[C@H]2O)c(=O)n1,period change,[6],0.105 h (inactive)
same,parasite load remaining,[1],162% (inactive) and 170% (inactive) and 176% (inactive)
same,viability,[1],101% and 77.2% and 95%
same,AC50,[4],1.66 µM (active)
same,SSMD,[16],1.14
same,cell count,[16],7120
same,plate-normalised HSF1 focus index,[16],1.04 (inactive)
NS(=O)(=O)c1cc2c(cc1Cl)NC=NS2(=O)=O,period change,[6],0.02 h (inactive)
same,outcome,[4],inactive
NCc1ccc(S(N)(=O)=O)cc1,fluorescence slope change,[5],164% (active)
Cc1ncc([N+](=O)[O-])n1CC(C)O (centres undefined),parasite load remaining,[1],136% (inactive) and 103% (inactive) and 36% (inactive)
same,viability,[1],85.3% and 77% and 71%
same,z-score,[2],0.376 (inactive)
COc1cc2nc(N(C)CCCNC(=O)C3CCCO3)nc(N)c2cc1OC (centres undefined),z-score,[2],-0.33 (inactive)
O=S(=O)(O)CCS,fluorescence slope change,[5],5.5% (inactive)
same,parasite load remaining,[1],51.7% (inactive) and 115% (inactive) and 24.6% (inactive)
same,viability,[1],104% and 70.5% and 96.3%
same,outcome,[4],inactive
O=c1[nH]cc(F)c(=O)[nH]1,period change,[6],0.215 h (inactive)
same,outcome,[4],inactive
same,SSMD,[16],2.14
same,cell count,[16],7020
same,plate-normalised HSF1 focus index,[16],1.12 (inactive)
same,inhibition,[7]; at 0.5 µM,-19.9% (inactive)
same,inhibition,[7]; [17],-48.5%
same,inhibition,[7]; [18],13.5%
same,inhibition,[8]; at 0.5 µM,-10.4% (inactive)
same,inhibition,[8]; [19],-12.3%
same,inhibition,[8]; [20],-6.42%
same,inhibition,[9]; at 0.5 µM,0.81% (inactive)
same,inhibition,[9]; [21],-23.6%
same,inhibition,[9]; [22],-10.5%
same,inhibition,[10]; at 0.5 µM,-13.7% (inactive)
same,inhibition,[10]; [23],-7.48%
same,inhibition,[10]; [24],-1.94%
same,inhibition,[11]; [25],2.42%
same,inhibition,[11]; at 0.5 µM,-7.71% (inactive)
same,inhibition,[11]; [26],17%
same,inhibition,[12],-3.88% (inactive)
same,inhibition,[12]; [27],2.98%
same,inhibition,[12]; [28],-4.03%
COC(=O)Nc1nc2ccc(C(=O)c3ccccc3)cc2[nH]1,fluorescence slope change,[5],92.4% (active)
same,AC50,[4],0.417 µM (active)
COC1=CC(=O)C[C@@H](C)[C@]12Oc1c(Cl)c(OC)cc(OC)c1C2=O,parasite load remaining,[1],86.5% (inactive) and 55.9% (inactive) and 116% (inactive)
same,viability,[1],139% and 48% and 184%
C/C=C/C(=O)N(CC)c1ccccc1C,z-score,[2],-0.426 (inactive)
same,outcome,[4],inactive
NS(=O)(=O)c1cc(C2(O)NC(=O)c3ccccc32)ccc1Cl (centres undefined),fluorescence slope change,[5],22.1% (inactive)
